{"source": "the OligoGym collection", "data": [{"molecular_target": "JOSD1", "experiment": "pooled miR-30 sensor sort-seq; sequence = guide strand", "conditions": "shRNA", "values": [{"sequence": "TACCTCTTCTGGTACCACCAGC", "sensor-assay potency score (higher = more potent)": -0.788}, {"sequence": "TTTTAGAAACTTCCTGAGCTCG", "sensor-assay potency score (higher = more potent)": -0.609}, {"sequence": "TTCCTGAGCTCGCTCTCGCCTC", "sensor-assay potency score (higher = more potent)": -1.09}, {"sequence": "TTGGAGTCGAGGTTGTAGTAGG", "sensor-assay potency score (higher = more potent)": -0.655}, {"sequence": "TTGTGAGGTGTCACCATGGTGT", "sensor-assay potency score (higher = more potent)": -0.922}, {"sequence": "TTGAGTTTGGAGTCGAGGTTGT", "sensor-assay potency score (higher = more potent)": 0.206}, {"sequence": "TTTAGAAACTTCCTGAGCTCGC", "sensor-assay potency score (higher = more potent)": 0.218}]}, {"molecular_target": "KAAG1", "experiment": "pooled miR-30 sensor sort-seq; sequence = guide strand", "conditions": "shRNA", "values": [{"sequence": "TCAGTTTCTCGTTCGTTTCAGG", "sensor-assay potency score (higher = more potent)": -0.203}, {"sequence": "TTCGTCAGTTTCTCGTTCGTTT", "sensor-assay potency score (higher = more potent)": -0.143}, {"sequence": "AAGAGCGTGCTTGTGTACCGCA", "sensor-assay potency score (higher = more potent)": -0.0933}, {"sequence": "TTCTCGTTCGTTTCAGGAGGCG", "sensor-assay potency score (higher = more potent)": -0.584}, {"sequence": "TCAGCCCGTCGTGAAGAGCGTG", "sensor-assay potency score (higher = more potent)": -1.18}, {"sequence": "TTTCTCGTTCGTTTCAGGAGGC", "sensor-assay potency score (higher = more potent)": 0.381}, {"sequence": "TGCTTGTGTACCGCAACGGGGA", "sensor-assay potency score (higher = more potent)": -1.14}, {"sequence": "TCTCGTTCGTTTCAGGAGGCGA", "sensor-assay potency score (higher = more potent)": -0.839}, {"sequence": "TCGTTTCAGGAGGCGATCCCGC", "sensor-assay potency score (higher = more potent)": -1.24}, {"sequence": "TTTCAGGAGGCGATCCCGCGCC", "sensor-assay potency score (higher = more potent)": -0.845}, {"sequence": "ATTCGTCAGTTTCTCGTTCGTT", "sensor-assay potency score (higher = more potent)": -0.19}, {"sequence": "TGGATTCGTCAGTTTCTCGTTC", "sensor-assay potency score (higher = more potent)": -0.583}]}]}
